Screening results as filed in PubChem BioAssay.
Sampled rows, rich in hits. Any-hit rate of the full collection: about 19%.
TDP1 block: inhibitors of human tyrosyl-DNA phosphodiesterase TDP1; Potency, µM (series often up to 130 µM), without a hit: at the top dose activity change, negative = inhibition, hits mostly inhibitors; AID 485290; Q9NUW8; 350,000 tested, 0.28% active; recombinant TDP1, AlphaScreen DNA substrate cleavage; further: nearly all actives have a fitted effect of over 40% in size
Target sequence (Q9NUW8 whole entry, looked up): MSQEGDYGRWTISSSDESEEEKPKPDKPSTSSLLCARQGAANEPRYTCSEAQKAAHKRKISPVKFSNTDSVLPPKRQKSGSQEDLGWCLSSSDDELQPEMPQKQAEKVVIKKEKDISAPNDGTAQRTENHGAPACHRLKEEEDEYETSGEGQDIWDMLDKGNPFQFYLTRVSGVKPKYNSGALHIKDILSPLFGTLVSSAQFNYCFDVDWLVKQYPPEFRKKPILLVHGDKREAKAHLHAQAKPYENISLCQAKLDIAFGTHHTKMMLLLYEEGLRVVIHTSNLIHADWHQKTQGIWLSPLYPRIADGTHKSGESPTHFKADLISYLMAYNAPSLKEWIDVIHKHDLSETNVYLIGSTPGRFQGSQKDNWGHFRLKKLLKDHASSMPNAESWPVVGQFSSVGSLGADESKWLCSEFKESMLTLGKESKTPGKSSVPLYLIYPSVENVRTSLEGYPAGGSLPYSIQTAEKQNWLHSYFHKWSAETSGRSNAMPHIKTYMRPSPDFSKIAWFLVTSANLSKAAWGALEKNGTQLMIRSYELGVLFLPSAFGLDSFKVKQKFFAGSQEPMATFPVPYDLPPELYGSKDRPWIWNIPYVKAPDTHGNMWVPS
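Enzyme-compound mixtures sat 15 min at room temperature, followed by a 5 min reaction with 15 nM final substrate and 10 min with AlphaScreen beads. Recombinant human Tdp1 was used at 1 nM final.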
DT40 TDP1 no CPT: qHTS for Inhibitors of human tyrosyl-DNA phosphodiesterase 1 (TDP1): qHTS in cells in absence of CPT. DT40 Tdp1-/- hTDP1 cells, no CPT, ATP luminescence, 48 h. Potency, µM (series often up to 46.2 µM), inactives show at the highest dose activity change, negative = growth inhibition, hits mostly inhibitors. 420,000 tested, 15% active. AID 686978, 2013; further: nearly all actives have a fitted effect of over 55% in size
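Seeded 400 DT40-hTDP1 cells/well (vehicle DMSO, no 20 nM CPT); pinned compounds; ≥48 hr at 37 °C; CellTiter-Glo luminescence as viability measure.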
DT40 TDP1 CPT: DT40-hTDP1 cell growth loss with CPT; chicken DT40 Tdp1-/-;hTDP1 cells + 20 nM CPT, ATP luminescence, 48 h; Potency, µM (titrated, usually from 46.2 µM), for inactives: at the top dose activity change, negative = growth inhibition, hits mostly inhibitors; 420,000 tested, 12% active; AID 686979; further: nearly all actives have a fitted effect of over 55% in size
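Cell growth measured by CellTiter-Glo luminescence after a minimum 48 h, 37 C compound exposure with 20 nM CPT in Tdp1-knockout DT40 cells stably expressing hTDP1, seeded 400/well; qHTS titration format.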
RORgamma inh: blocks mouse ROR gamma transcriptional activity; Potency, µM (highest dose often 53.6 µM), inactives show at the highest dose activity change, negative = inhibition, hits mostly inhibitors; P51450; Drosophila S2 Gal4-RORgamma UAS-luciferase reporter, 20 h; 310,000 tested, 5.4% active; further: nearly all actives have a fitted effect of over 60% in size
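In this cell-based reporter format, copper sulfate (700 uM final) drives Gal4–ROR gamma fusion expression from a metallothionein promoter in Drosophila Schneider cells; compounds preincubated 1 hr, reporter read after 20 hr at ambient temperature.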
VP16 counter: inhibits Gal4-VP16 luciferase reporter, ROR gamma counter-screen; Potency, µM (highest dose often 53.6 µM), inactives show top-dose activity, negative = inhibition, hits mostly inhibitors; Drosophila S2 Gal4-VP16 UAS-luciferase, luminescence, 20 h; 310,000 tested, 3.5% active;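 further: Gal4-VP16 expression switched on by copper sulfate through the metallothionein promoter; nearly all actives have a fitted effect of over 50% in size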
Starred values were filed as active, the others as inactive; [ ] = another dose, or the depositor's remark. The call rests on the fitted dose curve; in most records, active means well fitted curve in the direction sought with a large enough effect; inconclusive means small, poorly fitted or top-dose-only effect, or another doubt; inactive means no such curve, though single readings can be large; an effect the other way counts as inactive or inconclusive. On the % scale 0 is the no-effect control and ±100 the full control effect; potency means the concentration at half of the fitted maximal effect.

O=C(C[n+]1cccc2ccccc21)c1ccc([N+](=O)[O-])cc1 was read as TDP1 block 7.1%, DT40 TDP1 no CPT inconclusive, DT40 TDP1 CPT 20.6µM*, RORgamma inh 13.3% and VP16 counter -17.6%.
`CC(C)Nc1ccc(-c2nc(-c3ccco3)no2)cc1[N+](=O)[O-]` gave TDP1 block 8.6%, DT40 TDP1 no CPT 16.4µM* and DT40 TDP1 CPT inconclusive.
`Nc1c(Cl)ncnc1N/N=C/c1ccccn1` gave TDP1 block 9.5%, DT40 TDP1 no CPT 0.0206µM*, DT40 TDP1 CPT 0.0184µM*, RORgamma inh 0.398µM* and VP16 counter 0.891µM*.
`CN(c1ccccc1)S(=O)(=O)c1nnc(NC(=O)COc2ccccc2)s1` gave TDP1 block 5.0%, DT40 TDP1 no CPT inconclusive, DT40 TDP1 CPT inconclusive, RORgamma inh 28.0% and VP16 counter -1.5%.
CCOC(=O)c1c(C)oc2nc(C)nc(NCc3ccccc3OC)c12 was read as TDP1 block 6.3%, DT40 TDP1 no CPT 14.6µM* and DT40 TDP1 CPT 11.6µM*.
Screening COc1cc(C(=S)N2CCOCC2)ccc1OS(=O)(=O)c1ccccc1[N+](=O)[O-] returned TDP1 block 2.7%, DT40 TDP1 no CPT inconclusive, DT40 TDP1 CPT -29.8%, RORgamma inh inconclusive and VP16 counter 23.0%.
For CCOC(=O)C1=NOC2C(=O)N(c3ccc(Cl)cc3Cl)C(=O)C12 (stereo not drawn) the results were TDP1 block -2.5%, DT40 TDP1 no CPT -0.8%, DT40 TDP1 CPT -0.4%, RORgamma inh 0.6% and VP16 counter -15.5%.
For COCCCNC(=O)c1ccc(C(=O)NCCCOC)cc1 the results were TDP1 block 0.0%, DT40 TDP1 no CPT -9.1%, DT40 TDP1 CPT -6.8%, RORgamma inh -22.2% and VP16 counter -7.6%.
Screening Cc1ccc(CNC(=O)c2c(Nc3ccccc3C)sc(C(=O)c3ccc(F)cc3)c2N)cc1 returned TDP1 block 11.3%, DT40 TDP1 no CPT 14.6µM* and DT40 TDP1 CPT inconclusive.
`N#CC1=C(N)NC(SCc2ccc(F)cc2)=C(C#N)C12CCCCC2` gave TDP1 block 6.6%, DT40 TDP1 no CPT 25.9µM*, DT40 TDP1 CPT 23.1µM*, RORgamma inh 44.7% and VP16 counter 1.7%.
`CNCCOc1ccccc1C(C)(C)C` gave TDP1 block 2.2%, DT40 TDP1 no CPT inconclusive, DT40 TDP1 CPT -28.4%, RORgamma inh -1.5% and VP16 counter 1.6%.
CCOc1ccc(N(CC(=O)Nc2ccccc2C(=O)N2CCOCC2)S(=O)(=O)c2ccc(F)cc2)cc1 was read as TDP1 block 0.0%, DT40 TDP1 no CPT -25.6%, DT40 TDP1 CPT -15.4%, RORgamma inh 15.9% and VP16 counter -10.4%.
COCCNc1nc(-c2c(C)noc2C)nc2ccccc12 was read as DT40 TDP1 no CPT -16.7%, DT40 TDP1 CPT -22.4%, RORgamma inh -18.9% and VP16 counter -21.7%.
`COc1ccc(S(=O)(=O)N(C)C[C@@H]2OCc3cnnn3CCCC(=O)N([C@H](C)CO)C[C@@H]2C)cc1` gave DT40 TDP1 no CPT -14.4% and DT40 TDP1 CPT -1.2%.
For Cc1csc(NC(=O)c2ccccc2O)n1 the results were TDP1 block 6.7%, DT40 TDP1 no CPT -25.8%, DT40 TDP1 CPT -14.8%, RORgamma inh -27.3% and VP16 counter 1.9%.
For CCOC(=O)C1=C(c2ccccc2)OC(N)=C(C#N)C1c1cccs1 (stereo not drawn) the results were TDP1 block 4.0%, DT40 TDP1 no CPT -12.6%, DT40 TDP1 CPT -26.4%, RORgamma inh 20.2% and VP16 counter -6.1%.
Screening CSc1ccccc1OCc1cc(C(=O)N(C)Cc2ccc(C)o2)no1 returned TDP1 block 6.5%, DT40 TDP1 no CPT inconclusive, DT40 TDP1 CPT 16.4µM*, RORgamma inh 43.0% and VP16 counter 14.2%.
For Cc1ccc(S(=O)(=O)NCCc2nnc3ccc(SCc4cccc(F)c4)nn23)cc1 the results were TDP1 block 7.7%, DT40 TDP1 no CPT 23.1µM* and DT40 TDP1 CPT 14.6µM*.
`Cn1cc(C(=O)N/N=C/C(Br)=C\c2ccccc2)ccc1=O` gave TDP1 block 2.0%, DT40 TDP1 no CPT 2.91µM*, DT40 TDP1 CPT 2.31µM*, RORgamma inh inconclusive and VP16 counter 4.0%.
